According to PubChem BioAssay (EPA / NIEHS):
Where “and” joins values, the source holds several entries; their conditions need not be identical. Equal values may be shown once. Inconclusive results are not listed. Some compounds were tested as several samples or in several runs, with calls that do not always agree. Calls of active or inactive are those of the source. The calls were made as follows, unless noted: active = hit-call score of the fitted dose curve at least 0.9, where 1 is the maximum; inactive = score below 0.9.

Key:
[1] = target: human Vitamin D Receptor (VDR), VDR (gene 7421) (UniProt P11473); test: ATG_VDR_TRANS: Attagene TRANS-FACTORIAL HepG2 Assay for human Vitamin D Receptor (VDR) (AID 2283022; active = hit-call score of the fitted dose curve at least 0.9, where 1 is the maximum)
Sequence of human Vitamin D Receptor (VDR), VDR (gene 7421) (P11473 whole entry, looked up): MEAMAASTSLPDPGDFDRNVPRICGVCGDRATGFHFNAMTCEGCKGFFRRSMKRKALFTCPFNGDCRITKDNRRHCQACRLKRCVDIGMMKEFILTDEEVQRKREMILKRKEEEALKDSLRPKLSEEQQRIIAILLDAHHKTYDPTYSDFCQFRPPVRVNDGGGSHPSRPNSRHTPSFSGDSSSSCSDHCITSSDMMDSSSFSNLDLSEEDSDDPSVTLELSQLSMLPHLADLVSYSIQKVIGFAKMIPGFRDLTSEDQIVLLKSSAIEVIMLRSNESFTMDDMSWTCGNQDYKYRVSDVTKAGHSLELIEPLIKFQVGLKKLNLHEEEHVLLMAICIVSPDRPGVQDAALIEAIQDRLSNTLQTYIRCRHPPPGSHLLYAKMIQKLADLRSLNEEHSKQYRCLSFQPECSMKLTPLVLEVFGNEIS
Procedure, shortened: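 Multiplexed TRANS reporter in HepG2; 24 h treatment; reporter mRNA by RT-PCR plus capillary electrophoresis; upregulation scored relative to DMSO.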

[2] = BSK_3C_SRB: Viability Assessment in the BioMAP Diversity Plus: 3C Assay (AID 2283023); details: primary human endothelial cells (HUVEC);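 also: cells read 24 h after compound dosing; fitted both ways against DMSO so a hit may be signal rise or drop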
Procedure, shortened: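 Overt cytotoxicity is gauged in parallel confluent HUVEC cultures by SRB total-protein staining at the time of biomarker measurement, 24 h after dosing. Gain or loss of signal is fitted versus DMSO.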

[3] = read-out: Matrix Metallopeptidase 1 (MMP1), MMP1 (gene 4312); test: BSK_BE3C_MMP1: BioMAP Diversity Plus: BE3C Assay for Matrix Metallopeptidase 1 (MMP1) Biomarker Activity (AID 2283024); details: primary human bronchial epithelial cells; actives raise or lower the signal
Procedure, shortened: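 ELISA measurement of MMP-1 after 24 h compound exposure of primary human bronchial epithelial cells. Changes in either direction fitted relative to DMSO; parallel SRB staining checked overt cytotoxicity.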

[4] = BSK_3C_Vis: BioMAP Diversity Plus: 3C Assay for Morphology Visualization (AID 2283025); details: primary human endothelial cells (HUVEC);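 also: fitted both ways so gain or loss versus DMSO counts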;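 as to AC50: light microscopy image of cell morphology used as background control; cells imaged 24 h after dosing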
Procedure, shortened: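 Light-microscopy visualization of HUVEC cultures at 24 h post-treatment, with DMSO as baseline for bidirectional fitting.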

[5] = read-out: Pselectin, SELP (gene 6403); test: BSK_4H_Pselectin: BioMAP Diversity Plus: 4H Assay for Pselectin Biomarker Activity (AID 2283026); details: primary human endothelial cells (HUVEC); actives raise or lower the signal
Procedure, shortened: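 ELISA of surface P-selectin on HUVEC, 24 h after dosing, with parallel SRB staining (0.1% after 10% TCA fixation, 560 nm) for overt cytotoxicity. Activity fitted in both directions relative to DMSO.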

[6] = BSK_4H_SRB: Viability Assessment in the BioMAP Diversity Plus: 4H Assay (AID 2283027); details: primary human endothelial cells (HUVEC);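 also: cells exposed to compound for 24 h before staining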;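 as to AC50: curves fitted both ways versus DMSO so AC50 may be loss or gain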
Procedure, shortened: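 HUVEC, 24 h post-dose; 10% TCA fix, 0.1% SRB stain, A560 nm. Total protein = overt cytotoxicity, parallel to biomarker read. Bidirectional fit vs DMSO baseline.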

[7] = read-out: Thrombomodulin, THBD (gene 7056); test: BSK_3C_Thrombomodulin: BioMAP Diversity Plus: 3C Assay for Thrombomodulin Biomarker Activity (AID 2283029); details: primary human endothelial cells (HUVEC); actives raise or lower the signal
Procedure, shortened: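 ELISA measurement of thrombomodulin on HUVEC surface 24 h after chemical dosing; activity fitted in both directions relative to DMSO vehicle.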

[8] = read-out: Urokinase-type plasminogen activator receptor (uPAR), PLAUR (gene 5329); test: BSK_4H_uPAR: BioMAP Diversity Plus: 4H Assay for Urokinase-type plasminogen activator receptor (uPAR) Biomarker Activity (AID 2283030); details: primary human endothelial cells (HUVEC); actives raise or lower the signal
Procedure, shortened: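 Endpoint derived via bidirectional curve fitting against DMSO baseline; readout was ELISA detection of uPAR on umbilical vein endothelial cells at 24 h post-treatment, with SRB-stained parallel cultures assessing cytotoxicity.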

[9] = read-out: Vascular endothelial growth factor receptor 2 (Homo sapiens) (UniProt P35968); test: BSK_4H_VEGFRII: BioMAP Diversity Plus: 4H Assay for Vascular endothelial growth factor receptor 2 (VEGFR2) Biomarker Activity (AID 2283031); details: primary human endothelial cells (HUVEC); actives raise or lower the signal;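 as to AC50: cell-surface VEGFR2 protein level quantified by ELISA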
Procedure, shortened: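 In this multiplexed HUVEC system, biomarker ELISA was performed after 24 h chemical exposure. Parallel SRB staining (TCA fixation, 560 nm) tracked cytotoxicity; DMSO served as baseline.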

[10] = BSK_BE3C_SRB: Viability Assessment in the BioMAP Diversity Plus: BE3C Assay (AID 2283028); details: primary human bronchial epithelial cells;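 as to AC50: fitted both ways so AC50 may mark signal gain or loss versus DMSO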
Procedure, shortened: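 SRB total-protein staining (0.1%, after TCA fixation) of chemically dosed human bronchial epithelial primary cells at 24 h; DMSO serves as the negative control for bidirectional curve fitting.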

Measured: AC50

C#CCN1C(=O)COc2cc(F)c(N3C(=O)C4=C(CCCC4)C3=O)cc21
not listed: [10]
inactive: all other assays above

O=C(O)C(F)(F)C(F)(F)C(F)(F)C(F)(F)C(F)(F)C(F)(F)C(F)(F)F
active: [2] 46.1 µM | [3] 25.8 µM [middle of 5 runs] | [8] 1.49 µM
inactive: [1] | [2] | [3] | [4] | [5] | [6] | [7] | [8] | [9]

CCC(C)(C)C(=O)OC1=C(c2ccc(Cl)cc2Cl)C(=O)OC12CCCCC2
inactive: [1] | [7] | [9]
active: [2] 26.1 µM | [3] 36.6 µM | [4] 29.4 µM | [5] 36.5 µM | [6] 34.3 µM | [8] 32 µM

COC(=O)c1ccccc1CS(=O)(=O)NC(=O)Nc1nc(OC)cc(OC)n1
not listed: [10]
inactive: all other assays above

N#Cc1c(Cl)c(Cl)c(Cl)c(C#N)c1Cl
inactive: [1]
active: [2] 2.14 µM | [3] 4.1 µM | [4] 0.468 µM | [5] 0.911 µM | [6] 1.96 µM | [7] 0.148 µM | [8] 1.81 µM | [9] 1.44 µM

CC(C)(C)C(O)/C(=C\c1ccc(Cl)cc1Cl)n1cncn1 (configuration not stated)
inactive: [1] | [7]
active: [2] 27.8 µM | [3] 33.6 µM | [4] 37.2 µM | [5] 32.1 µM | [6] 15.8 µM | [8] 27.9 µM | [9] 27.4 µM

CNC(=O)/C=C(\C)OP(=O)(OC)OC
inactive: all assays above

CNC(=O)CSP(=S)(OC)OC
not listed: [10]
inactive: all other assays above

[2H]C1([2H])[n+]2ccccc2-c2cccc[n+]2C1([2H])[2H]
active: [3] 2.08 µM | [8] 1.49 µM
not listed: [9] | [10]
inactive: all other assays above

CC1(c2ccc(Oc3ccccc3)cc2)OC(=O)N(Nc2ccccc2)C1=O (configuration not stated)
inactive: [3] | [7]
active: [2] 28.5 µM | [4] 16.3 µM | [5] 31.7 µM | [6] 20 µM | [8] 16.1 µM | [9] 20 µM

COP(=O)(OC)OC=C(Cl)Cl
active: [4] 9.8 µM | [5] 16.8 µM
not listed: [1]
inactive: all other assays above

CC1(C)C(C=C(Cl)Cl)C1C(=O)OC(C#N)c1ccc(F)c(Oc2ccccc2)c1 (configuration not stated)
active: [2] 8.15 µM | [4] 9.8 µM
not listed: [10]
inactive: all other assays above

O=C(NC(=O)c1c(F)cccc1F)Nc1ccc(OC(F)(F)C(F)OC(F)(F)F)c(Cl)c1 (configuration not stated)
not listed: [1] | [10]
inactive: all other assays above

CN1CSC(=S)N(C)C1
inactive: [3] | [6] | [8] | [9]
active: [2] 20 µM | [4] 13.2 µM | [5] 6.08 µM | [7] 5.21 µM

CCC(C)(NC(=O)c1cc(Cl)c(C)c(Cl)c1)C(=O)CCl (configuration not stated)
inactive: [7]
active: [2] 12.2 µM | [3] 27 µM | [4] 7.99 µM | [5] 12 µM | [6] 27.3 µM | [8] 26.1 µM | [9] 20 µM

CC(C)OC(=O)Nc1cccc(Cl)c1
not listed: [10]
inactive: all other assays above

CCc1ccc(C(=O)NN(C(=O)c2cc(C)cc(C)c2)C(C)(C)C)cc1
active: [2] 11.8 µM | [6] 17.7 µM | [10] 15.4 µM | [8] 24.2 µM
not listed: [1]
inactive: all other assays above

Oc1cc(Cl)ccc1Oc1ccc(Cl)cc1Cl
inactive: [1] | [7] | [9]
active: [2] 10.8 µM [middle of 4 runs] | [3] 32.6 µM [middle of 4 runs] | [4] 12.6 µM [middle of 4 runs] | [5] 12.3 µM [middle of 4 runs] | [6] 20.4 µM and 17.8 µM and 20.9 µM | [8] 14.7 µM [middle of 4 runs] | [9] 6.66 µM and 9.59 µM
